Data as given in PubChem BioAssay.

target: Calmodulin-1 (Homo sapiens) (UniProt P0DP23); test: calcium-bound CALM1 binders on microarrays, profiling panel, artefact control for SMM control-protein annotation, biochemical, small-molecule microarray, Cy5-labelled CALM1, plus calcium (AID 1112); conditions: Cy5-CALM1 binding fluorescence, higher = more signal;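 also: score merges spot fluorescence with signal to noise from triplicate slides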

| Compound | composite z-score |
| --- | --- |
| C=CCC(OC(C)=O)[C@@H]1[C@@H](N(Cc2cc3ccccc3o2)C(=O)c2ccc(C)cc2)c2cc(OCCCO)ccc2N1C(=O)Cc1ccc2ccccc2c1 (some centres not stated) | -0.147 |
| COC(=O)[C@H](Cc1ccccc1)N1CC(/C=C/C2CC2)=C[C@@H]1[C@@H](O)Cc1ccccc1 | -0.513 |
| C=C1C2CC3C(=C4C(CO[C@@H]4[C@H]4CCCN4S(=O)(=O)c4ccccc4[N+](=O)[O-])C4C(=O)N(C)C(=O)C34)CC2C(=O)N1C (some centres not stated) | -0.0942 |
| [N-]=[N+]=Nc1ccccc1C[C@]1(C(=O)NCc2ccccc2)N=C(c2ccc(OCCCO)cc2)O[C@H]1c1ccccc1 | 0.848 |
| COc1ccccc1CN1C(=O)c2ccccc2[C@](Cc2ccccc2I)(C(=O)NC(C)C)[C@@H]1c1ccc(CO)cc1 | 0.0649 |
| O=C1NC(=O)C2C1C=CC(C(O)c1ccc3c(c1)OCO3)N2Nc1ccccn1 (configuration not stated) | -0.197 |
| [N-]=[N+]=NCc1ccccc1C[C@@]1(C(N)=O)N=C(c2ccc(OCCCO)cc2)O[C@@H]1c1ccccc1CN=[N+]=[N-] | 0.693 |
| COCCCNC(=O)[C@]1(Cc2ccccc2CN=[N+]=[N-])N=C(c2ccc(OCCCO)cc2)O[C@@H]1c1ccccc1 | 0.0518 |
| COCCOC(=O)N1C(=O)[C@@]2(c3cc(C#CC4(O)CCCCCC4)ccc31)[C@H](C(=O)N1CCCCCCC1)[C@H]1C(=O)O[C@H](c3ccccc3)[C@H](c3ccccc3)N1[C@@H]2c1ccc(OCCO)cc1 | 1.01 |
| CN(C)CCCCNC(=O)[C@H]1C[C@H]2C(=O)N3CCC[C@H]3C(=O)N2[C@H]1c1ccc(O)cc1 | -0.949 |
| O=C1O[C@H](c2ccccc2)[C@H](c2ccccc2)N2[C@H]1[C@@H](C(=O)O)[C@]1(C(=O)Nc3ccccc31)[C@H]2c1ccc(O)cc1 | -0.262 |
| C=CC[C@@]1(C(=O)O)N=C(c2ccc(OCCCO)cc2)O[C@@H]1c1ccccc1 | -1.41 |
| CN1C(=O)C2C(C1=O)C1C=C(c3ccc(CO)cc3)C2C(c2cccs2)N1Cc1cccc(OC(F)(F)F)c1 (configuration not stated) | 0.334 |
| COc1cc(CO)cc(I)c1O[C@H]1C=C(C(=O)NCCO)C[C@@H](N(CC2CCCCC2)C(=O)c2ccc(C(F)(F)F)cc2)[C@@H]1O | -0.21 |
| C=C(/C=C/CNS(=O)(=O)c1ccc(C)cc1)[C@H](O)[C@H]1CCCN1S(=O)(=O)c1ccccc1[N+](=O)[O-] | -0.795 |
| C=CCN1C(=O)[C@@]2(O[C@@H](CCO)[C@H]([Si](C)(C)c3ccc(OC)cc3)[C@H]2C)c2cc(N3C(=O)c4ccccc4Oc4ccccc43)ccc21 | 0.927 |
| COCCOC(=O)N1C(=O)[C@@]2(c3cc(C#CCNC(N)=O)ccc31)[C@H](C(=O)N1CCCCCCC1)[C@H]1C(=O)O[C@H](c3ccccc3)[C@H](c3ccccc3)N1[C@@H]2c1ccc(O)cc1 | -0.947 |
| Cc1ccc(S[C@]2(C(=O)NCc3ccccc3)CC(=O)N(C(C)C)[C@@H]2c2ccc(CO)cc2I)cc1 | 0.475 |
| CCOC(=O)C1=CC[C@@H](c2ccc([N+](=O)[O-])cc2)N(S(=O)(=O)c2ccc(C)cc2)[C@H]1c1ccccc1 | 0.423 |
| COc1ccc([Si](C)(C)[C@H]2[C@H](CCn3cc([C@H](O)c4ccccc4)nn3)O[C@@]3(C(=O)N(Cc4ccc(N5CCC5=O)cc4)c4ccccc43)[C@@H]2C)cc1 | -0.217 |
| COc1cc2c(cc1OC)CN(C(=O)[C@H]1[C@@H]3C(=O)O[C@@H](c4ccccc4)[C@@H](c4ccccc4)N3[C@@H](c3ccc(OCCO)cc3)[C@]13C(=O)Nc1ccc(C#CCCO)cc13)CC2 | 0.642 |
| COc1ccc(NN2C(C(O)c3ccco3)C=CC3C(=O)N(C4CCCCC4)C(=O)C32)cc1 (configuration not stated) | 0.267 |
| NC(=O)N1C(=O)C2C(C1=O)C1C=C(c3ccc(CO)cc3)C2C(C2CC2)N1Cc1sc2ccccc2c1Cl (configuration not stated) | 0.163 |
| CON(C)C(=O)C=C1C[C@@H](c2cccc(Cl)c2)O[C@@H](c2cccc(Cl)c2)O1 | 0.3 |
| O=C1O[C@@H](c2ccccc2)[C@@H](c2ccccc2)N2[C@@H](c3ccccc3OCCO)[C@]3(C(=O)Nc4ccccc43)[C@@H](C(=O)NC[C@H](O)c3ccccc3)[C@H]12 | 0.845 |
| C=C(/C(=C/C[C@@H](OC(=O)c1ccncc1)c1ccc(OCCO)cc1)c1cc(C(=O)OC)ccc1OC)C(C)C | -0.252 |
| COCCOC(=O)N1C(=O)[C@@]2(c3cc(C#Cc4ccc(OC)cc4)ccc31)[C@H](C(=O)NC[C@H](O)c1ccccc1)[C@H]1C(=O)O[C@H](c3ccccc3)[C@H](c3ccccc3)N1[C@@H]2c1ccc(O)cc1 | -0.0377 |
